Results on 6 compounds are retold here after PubChem BioAssay (Tox21).

Where “and” joins values, the source holds several entries; their conditions need not be identical. Equal entries are not always repeated. Some compounds were tested as several samples or in several runs, with calls that do not always agree. Calls of active or inactive are those of the source. Unless noted, calls come from the whole dose curve; as a rule, active = well fitted curve in the direction sought with a large enough effect in the repeat runs; inconclusive = weak or mixed curves; inactive = no such curve, though single readings can be large; an effect the other way counts as inactive or inconclusive.

Assay [1] is described as follows: qHTS assay to identify small molecule antagonists of the thyroid receptor (TR) signaling pathway (AID 743065). Note: nearly all actives have a fitted effect of over 55% in size. Note: potency is the fitted concentration of half-maximal effect. In short, it runs like this:
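GH3.TRE-Luc rat pituitary cells (two TREs driving luciferase) were dosed with compound, then stimulated with 1 nM T3 (final) for 23.5 h at 37 C. ONE-Glo luminescence was the read-out, with CellTiter-Fluor fluorescence as the cytotoxicity counter-screen.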
In general terms: In qHTS, concentration-response curves come from the screen itself.

The test system of assay [2] is thyroid hormone receptor (rat, GH3 cells). Briefly: qHTS assay to identify small molecule agonists of the thyroid receptor (TR) signaling pathway (AID 743066; calls by dose curve).
Assay [3] deals with Estrogen receptor (Homo sapiens) (UniProt P03372). Briefly: qHTS assay to identify small molecule antagonists of the estrogen receptor alpha (ER-alpha) signaling pathway (AID 743069; active = well fitted curve in the direction sought with a large enough effect in the signal ratio in the repeat runs, not every such curve was filed as active; inconclusive = weak or mixed curves, or effect the other way; inactive = no such curve, though single readings can be large or run the other way; the % refers to the signal ratio; note: potency is the fitted concentration of half-maximal effect). The gist of the method: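 Beta-lactamase FRET fluorescence is read after 2 hr at room temperature with LiveBLAzer B/G substrate. Before that, ER-alpha-bla HEK293 cells sit 4 hr after plating, then receive compound plus 17beta-estradiol and incubate 18 hr at 37C.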

Assay [4] is described as follows: qHTS assay to identify small molecule antagonists of the estrogen receptor alpha (ER-alpha) signaling pathway - cell viability counter screen (AID 743074; calls by dose curve;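 note: HEK293 cells carrying ER-alpha-UAS-bla reporter stimulated with 17beta-estradiol; nearly all actives have a fitted effect of over 45% in size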; note: potency is the fitted concentration of half-maximal effect).
For assay [5], the target named is Estrogen receptor (Homo sapiens) (UniProt P03372). Nature of the assay: qHTS assay to identify small molecule agonists of the estrogen receptor alpha (ER-alpha) signaling pathway (AID 743075; calls by dose curve;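 note: HEK293 GripTite cells with ER-alpha and UAS-driven beta-lactamase reporter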; note: potency is the fitted concentration of half-maximal effect).
Assay [6] shares this target. Briefly: qHTS assay to identify small molecule agonists of the estrogen receptor alpha (ER-alpha) signaling pathway using the BG1 cell line (AID 743079). Note: nearly all actives have a fitted effect of over 20% in size. Note: potency is the fitted concentration of half-maximal effect.
Assay [7] is described as follows: qHTS assay to identify small molecule antagonists of the estrogen receptor alpha (ER-alpha) signaling pathway using the BG1 cell line (AID 743080; calls by dose curve;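 note: BG1 cells stimulated with 17beta-estradiol alongside compound; nearly all actives have a fitted effect of over 25% in size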; note: potency is the fitted concentration of half-maximal effect). In short, it runs like this:
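Luminescence from a 4×ERE-luciferase reporter in BG1-Luc-4E2 cells served as read-out. Cells, pre-cultured 5 days in stripped-serum phenol-red-free medium, were exposed to compound with 17beta-estradiol co-stimulation for 21.5 h at 37 C.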

Assay [8] can be described thus: qHTS assay to identify small molecule antagonists of the estrogen receptor alpha (ER-alpha) signaling pathway using the BG1 cell line - cell viability counter screen (AID 743081).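 Note: compound given together with 17beta-estradiol as the ER stimulus; nearly all actives have a fitted effect of over 45% in size.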 Note: potency is the fitted concentration of half-maximal effect.
In the next assay the target is Aromatase (Homo sapiens) (UniProt P11511). Briefly: qHTS assay to identify aromatase inhibitors (AID 743083). Note: nearly all actives have a fitted effect of over 55% in size. Note: potency is the fitted concentration of half-maximal effect.
The nature of assay [9]: qHTS assay to identify aromatase inhibitors - cell viability counter screen (AID 743084).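 Note: cells stimulated with testosterone during compound exposure; nearly all actives have a fitted effect of over 55% in size.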 Note: potency is the fitted concentration of half-maximal effect.
The target of assay [10] is Aryl hydrocarbon receptor (Homo sapiens) (UniProt P35869). Briefly: qHTS assay to identify small molecule that activate the aryl hydrocarbon receptor (AhR) signaling pathway (AID 743085).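 Note: HG2L7.5c1 human HepG2 liver cells with stably integrated DRE-driven firefly reporter; series mostly up to about 70 µM; nearly all actives have a fitted effect of over 15% in size.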 In short, it runs like this: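 A multiplexed format paired cell viability (CellTiter-Fluor fluorescence) with AhR-dependent luciferase output (ONE-Glo luminescence) in the same wells of HepG2 DRE-luc cells after 24 h compound exposure at 37C.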

A short description of assay [11]: qHTS assay to identify small molecule that activate the aryl hydrocarbon receptor (AhR) signaling pathway - cell viability counter screen (AID 743086).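 Note: HepG2 liver cells carrying the AhR DRE luciferase reporter; series mostly up to about 70 µM; nearly all actives have a fitted effect of over 45% in size.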 In short, it runs like this: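 HepG2-AhR-luc (HG2L7.5c1) cells, 4000/well, treated 24 h at 37 C with compound; viability measured as CellTiter-Fluor fluorescence after 30 min in the same wells as the luciferase read.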

Assay [12] deals with Peroxisome proliferator-activated receptor gamma (Homo sapiens) (UniProt P37231). Briefly: qHTS assay to identify small molecule agonists of the peroxisome proliferator-activated receptor gamma (PPARg) signaling pathway (AID 743094; active = well fitted activation curve with a large enough effect in the signal ratio in the repeat runs, not every such curve was filed as active; inconclusive = weak or mixed curves, or effect the other way; inactive = no such curve, though single readings can be large or run the other way; the % refers to the signal ratio). The gist of the method:
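Fluorescence-based beta-lactamase readout in HEK293H PPARg UAS-bla cells after 17 h compound exposure (37C) and 1 h B/G FRET substrate incubation at room temperature.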

Assay [13] shares this target. Nature of the assay: qHTS assay to identify small molecule antagonists of the peroxisome proliferator-activated receptor gamma (PPARg) signaling pathway (AID 743191; calls by dose curve; note: series mostly up to about 63 µM; nearly all actives have a fitted effect of over 30% in size). The gist of the method:
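GeneBLAzer PPARg UAS-bla HEK293H cells, 5 h post-plating, exposed to compounds 17 h at 37C. LiveBLAzer B/G FRET substrate added for 1 h at room temperature; beta-lactamase reporter read by fluorescence intensity.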

A short description of assay [14]: qHTS assay for small molecule agonists of the antioxidant response element (ARE) signaling pathway - cell viability counter screen (AID 743203; calls by dose curve; note: nearly all actives have a fitted effect of over 55% in size; note: potency is the fitted concentration of half-maximal effect). In short, it runs like this: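 Parallel cytotoxicity read-out for the ARE-bla screen: HepG2 reporter cells, 16 hrs with compounds, then CellTiter-Glo luminescence.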
Assay [15] can be described thus: qHTS assay for small molecule activators of the heat shock response signaling pathway - cell viability counter screen (AID 743209). Note: nearly all actives have a fitted effect of over 50% in size. Note: potency is the fitted concentration of half-maximal effect. In short, it runs like this:
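To flag cytotoxic compounds, HSE-bla HeLa cells plated at 1500 cells/well were dosed for 5 h at 37 C, followed by the reporter FRET read and then CellTiter-Glo, with luminescence recorded 30 min after reagent addition.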

Assay [16] can be described thus: qHTS assay to identify small molecule agonists of the peroxisome proliferator-activated receptor delta (PPARd) signaling pathway - cell viability counter screen (AID 743211). Note: nearly all actives have a fitted effect of over 55% in size. Note: potency is the fitted concentration of half-maximal effect. In short, it runs like this: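 Tox21 library compounds, delivered in DMSO, were incubated 17 h with PPARd-bla HEK293H cells; cytotoxicity was taken from CellTiter-Glo luminescence read 30 min after reagent addition.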

Assay [17] can be described thus: qHTS assay to identify small molecule antagonists of the peroxisome proliferator-activated receptor gamma (PPARg) signaling pathway - cell viability counter screen (AID 743194). Note: nearly all actives have a fitted effect of over 55% in size. The gist of the method: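 Cytotoxicity counter screen in PPARg-bla HEK293H cells, same wells as reporter assay. Compounds plus 50 nM rosiglitazone (final) for 17 h at 37 C, then viability read by CellTiter-Glo luminescence.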

The nature of assay [18]: qHTS assay for small molecule agonists of the antioxidant response element (ARE) signaling pathway (AID 743202; active = well fitted activation curve with a large enough effect in the signal ratio in the repeat runs, not every such curve was filed as active; inconclusive = weak or mixed curves, or effect the other way; inactive = no such curve, though single readings can be large or run the other way; the % refers to the signal ratio; note: potency is the fitted concentration of half-maximal effect). In short, it runs like this:
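HepG2 ARE-bla reporter line, 2,000 cells/well; 5 h preincubation 37 C/5% CO2; compound (DMSO) 16 h 37 C; B/G FRET substrate 2 h RT; fluorescence intensity.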

Assay [19] can be described thus: qHTS assay for small molecule activators of the heat shock response signaling pathway (AID 743210; active = well fitted activation curve with a large enough effect in the signal ratio in the repeat runs, with a control signal flat, not every such curve was filed as active; inconclusive = weak or mixed curves; the % refers to the signal ratio;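 note: HeLa cells with beta-lactamase reporter driven by heat shock elements; series mostly up to about 63 µM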). In short, it runs like this:
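Beta-lactamase reporter read-out: FRET substrate fluorescence after 2.5 h at RT, following 5 h compound treatment at 37 C of HeLa cells carrying HSE-driven bla reporter; quantitative HTS format.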

Sequence of Aromatase (Homo sapiens) (P11511 whole entry, looked up): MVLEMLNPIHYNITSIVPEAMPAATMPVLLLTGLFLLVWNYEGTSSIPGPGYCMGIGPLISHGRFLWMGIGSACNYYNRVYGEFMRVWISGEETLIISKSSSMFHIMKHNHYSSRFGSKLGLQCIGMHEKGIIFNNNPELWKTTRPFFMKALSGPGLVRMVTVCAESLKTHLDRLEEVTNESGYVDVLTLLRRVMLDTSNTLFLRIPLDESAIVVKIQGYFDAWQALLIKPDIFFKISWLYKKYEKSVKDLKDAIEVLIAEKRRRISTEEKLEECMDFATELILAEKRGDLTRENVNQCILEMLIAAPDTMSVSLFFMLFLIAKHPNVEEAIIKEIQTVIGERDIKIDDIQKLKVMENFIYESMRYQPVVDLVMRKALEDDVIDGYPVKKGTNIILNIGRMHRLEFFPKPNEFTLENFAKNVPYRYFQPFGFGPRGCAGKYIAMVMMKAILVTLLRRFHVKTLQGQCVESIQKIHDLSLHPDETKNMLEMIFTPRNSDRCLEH
Sequence of Peroxisome proliferator-activated receptor gamma (Homo sapiens) (P37231 whole entry, looked up): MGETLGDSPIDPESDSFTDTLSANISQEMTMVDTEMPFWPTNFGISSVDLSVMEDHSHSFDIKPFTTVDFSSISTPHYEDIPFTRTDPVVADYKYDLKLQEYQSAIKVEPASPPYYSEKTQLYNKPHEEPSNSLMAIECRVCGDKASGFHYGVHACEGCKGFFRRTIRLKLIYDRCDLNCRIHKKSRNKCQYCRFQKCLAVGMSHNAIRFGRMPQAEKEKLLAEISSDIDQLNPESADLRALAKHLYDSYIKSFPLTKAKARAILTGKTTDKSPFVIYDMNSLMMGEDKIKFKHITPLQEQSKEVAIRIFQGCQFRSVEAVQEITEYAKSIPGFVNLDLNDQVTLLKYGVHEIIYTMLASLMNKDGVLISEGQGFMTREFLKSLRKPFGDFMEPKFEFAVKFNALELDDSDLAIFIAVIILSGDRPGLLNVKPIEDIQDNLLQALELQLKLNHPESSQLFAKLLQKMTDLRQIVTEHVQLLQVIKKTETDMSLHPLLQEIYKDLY
Sequence of Aryl hydrocarbon receptor (Homo sapiens) (P35869 whole entry, looked up): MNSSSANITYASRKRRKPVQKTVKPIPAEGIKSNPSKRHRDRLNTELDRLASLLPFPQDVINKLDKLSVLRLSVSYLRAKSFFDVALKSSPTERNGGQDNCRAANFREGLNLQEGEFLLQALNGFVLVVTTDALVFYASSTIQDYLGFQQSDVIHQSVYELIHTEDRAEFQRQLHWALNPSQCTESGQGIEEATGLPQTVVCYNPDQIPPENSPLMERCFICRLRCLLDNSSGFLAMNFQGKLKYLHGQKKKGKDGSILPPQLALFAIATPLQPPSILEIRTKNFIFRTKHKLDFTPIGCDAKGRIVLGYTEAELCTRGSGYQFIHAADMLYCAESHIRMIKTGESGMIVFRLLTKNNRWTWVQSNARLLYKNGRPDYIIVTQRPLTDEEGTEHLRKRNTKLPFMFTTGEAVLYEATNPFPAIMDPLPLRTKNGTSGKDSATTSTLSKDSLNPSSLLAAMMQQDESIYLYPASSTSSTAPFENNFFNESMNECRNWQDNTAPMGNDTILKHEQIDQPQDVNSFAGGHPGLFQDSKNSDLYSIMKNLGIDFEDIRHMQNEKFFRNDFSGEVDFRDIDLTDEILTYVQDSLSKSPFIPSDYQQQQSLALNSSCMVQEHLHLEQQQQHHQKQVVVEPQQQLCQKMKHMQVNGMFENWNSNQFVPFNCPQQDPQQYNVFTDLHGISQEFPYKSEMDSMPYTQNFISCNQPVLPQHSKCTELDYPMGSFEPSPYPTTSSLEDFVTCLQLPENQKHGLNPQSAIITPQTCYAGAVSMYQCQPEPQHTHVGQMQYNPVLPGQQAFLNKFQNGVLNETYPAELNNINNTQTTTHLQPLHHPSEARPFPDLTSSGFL
Sequence of Estrogen receptor (Homo sapiens) (P03372 whole entry, looked up): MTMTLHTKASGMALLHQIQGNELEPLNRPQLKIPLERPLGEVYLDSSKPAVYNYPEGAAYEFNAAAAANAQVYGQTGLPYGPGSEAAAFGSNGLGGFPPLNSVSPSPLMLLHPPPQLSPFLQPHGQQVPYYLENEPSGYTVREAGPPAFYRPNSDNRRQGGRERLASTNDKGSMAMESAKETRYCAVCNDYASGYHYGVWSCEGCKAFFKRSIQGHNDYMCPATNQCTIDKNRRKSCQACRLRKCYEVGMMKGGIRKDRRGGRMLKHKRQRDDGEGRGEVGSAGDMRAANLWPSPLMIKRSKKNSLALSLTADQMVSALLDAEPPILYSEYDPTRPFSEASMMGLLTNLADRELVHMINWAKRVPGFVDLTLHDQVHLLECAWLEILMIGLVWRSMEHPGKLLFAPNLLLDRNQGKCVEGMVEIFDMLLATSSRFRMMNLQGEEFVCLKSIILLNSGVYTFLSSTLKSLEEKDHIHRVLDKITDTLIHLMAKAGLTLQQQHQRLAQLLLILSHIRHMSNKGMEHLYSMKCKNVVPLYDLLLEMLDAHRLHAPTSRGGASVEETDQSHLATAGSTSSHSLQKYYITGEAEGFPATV

As to `Clc1ccc2c(c1)C(N1CCNCC1)=Nc1ccccc1O2`, the Potency in [1] was 29.8 µM (active) and 30.6 µM (active); in assay [7] it was 11.9 µM (active); in [8], “inactive and 54.5 µM (active)”; with Aromatase (Homo sapiens), “inactive and 17.2 µM (active)”; in assay [14], 54.5 µM (active) and inactive; in assay [16], 27.5 µM (active) and 26.6 µM (active). The Potency entry in [2], in [3], in [4], in assay [5], in [6] and in assay [9] was “inactive” throughout. Further, the Potency result in assay [10], in [11], in assay [12], in [13] and in [15] was “inactive” in each case.
In the case of `CC(C)CCCCCCc1ccc(O)cc1`, the Potency in assay [1] was 22.1 µM (active) and 21.7 µM (active); in [5], 2.39 µM [inconclusive] (active) and 1.25 µM [inconclusive] (active) and 17.4 µM [inconclusive] (active); in assay [6], 1.88 µM (active) and 878 nM (active) and 2.17 µM (active); in assay [7], “inactive and 43.3 µM (active)”; in the assay with Aromatase (Homo sapiens) it was 34.4 µM (active); in assay [9] it was “inactive and 31.2 µM (active)”. The Potency in assay [15] is 39.6 µM (active) and 54.9 µM (active); in [16] it was 35.3 µM (active). Further, the Potency entry in assay [2], in [3], in [4], in assay [8], in [10] and in [11] was “inactive” throughout. In addition, the Potency result in assay [12] and in [14] was “inactive” each time.
For the compound `Cc1ccc(-c2cc(C(F)(F)F)nn2-c2ccc(S(N)(=O)=O)cc2)cc1`, the Potency is 23.7 µM (active) and 30.5 µM (active) and 54.5 µM (active) in assay [1]; “inactive and 54.9 µM [inconclusive] (active)” in assay [3]; “inactive and 43.5 µM (active)” in assay [4]; 23.9 µM [activator] (active) and inactive in assay [5]; 7.5 µM (active) in assay [6]; 29.8 µM (active) and 30.5 µM (active) with Aromatase (Homo sapiens). The Potency entry is “inactive and 54.3 µM (active)” in assay [9]; 26.6 µM (active) in assay [18]; 61.1 µM (active) and inactive in [14]; 54.9 µM (active) in assay [16]. Further, the Potency result in [2], in assay [7], in assay [8], in [10], in [11] and in assay [12] was “inactive” each time. For the same compound, the Potency entry in assay [17], in assay [15] and in [19] was “inactive” in each case.
For the compound `O=C1NCC2(CCN(CCc3ccccc3)CC2)O1`, the Potency entry in [1], in assay [2], in assay [3], in assay [4], in assay [5] and in assay [7] was “inactive” in each case. Moreover, the Potency entry (in assay [8]; with Aromatase (Homo sapiens); in assay [9]; in assay [10]; in assay [11]; in [12]) was “inactive” throughout. In addition, the Potency result in assay [13], in assay [17], in assay [18], in assay [14], in [15] and in [19] was “inactive” throughout. Moreover, the Potency result in assay [16] was “inactive”. In addition, in [6], the Potency is 29.8 µM (active).
`C=CS(=O)(=O)O`: the Potency entry in assay [1], in assay [2], in [3], in assay [4], in [5] and in assay [6] was “inactive” in each case. In addition, the Potency result (in assay [7]; in [8]; with Aromatase (Homo sapiens); in [9]; in [10]; in assay [11]) was “inactive” in each case. The Potency entry in [12], in [17], in [18], in [14], in [15] and in assay [19] was “inactive” each time. In addition, in [16], the Potency entry was “inactive”.
For `NCCCCCC(=O)O`, the Potency entry in [1], in assay [2], in [3], in assay [4], in assay [5] and in assay [6] was “inactive” throughout. Moreover, the Potency result (in [7]; in [8]; with Aromatase (Homo sapiens); in [9]; in assay [10]; in assay [11]) was “inactive” each time. For the same compound, the Potency result in assay [12], in assay [13], in assay [17], in [18], in [14] and in [15] was “inactive” each time. Further, the Potency result in assay [19] and in assay [16] was “inactive” throughout.
